The record followed here is PubChem BioAssay (EPA / NIEHS).

Records with an inconclusive call do not appear. Activity calls are given as the source filed them. The calls were made as follows, unless noted: active = hit-call score of the fitted dose curve at least 0.9, where 1 is the maximum; inactive = score below 0.9.

Read-out in assay [1]: solute carrier (SLCO1B1), SLCO1B1 (gene 10599)
Kind of assay: LTEA_HepaRG_SLCO1B1: Life Technologies and Expression Analysis (LTEA) Assay for solute carrier (SLCO1B1) using HepaRG (AID 2283530). To be noted: mRNA level, 48 h; actives raise or lower the signal. The essentials: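 HepaRG, serum-free induction medium, 48 h dosing, 8-pt half-log from 100 uM, 0.5% DMSO vehicle, duplicates. Readout: SLCO1B1 mRNA, qRT-PCR, ACTB/GAPDH/POLR2A normalization; up or down fit vs DMSO.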

Read-out in assay [2]: sulfotransferase 2A1 (SULT2A1), SULT2A1 (gene 6822)
Nature of the assay: LTEA_HepaRG_SULT2A1: Life Technologies and Expression Analysis (LTEA) Assay for sulfotransferase 2A1 (SULT2A1) using HepaRG (AID 2283531). The conditions noted are these: mRNA level, 48 h; actives raise or lower the signal. The essentials: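 Transcript levels of SULT2A1, quantified by qRT-PCR and normalized to three housekeeping genes, serve as the readout. Human HepaRG cultures receive test chemicals for 48 h at up to 100 uM in half-log steps, with 0.5% DMSO vehicle.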

Read-out in assay [3]: Transforming Growth Factor (TGFA), TGFA (gene 7039)
Nature of the assay: LTEA_HepaRG_TGFA: Life Technologies and Expression Analysis (LTEA) Assay for Transforming Growth Factor (TGFA) using HepaRG (AID 2283532). The conditions noted are these: mRNA level, 48 h; actives raise or lower the signal. Put shortly:
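Differentiated HepaRG cells exposed 48 hours in serum-free induction medium, 0.5% DMSO vehicle, 8-point half-log series from 100 uM, in duplicate. TGFA mRNA by TaqMan qRT-PCR, normalised to ACTB, GAPDH, POLR2A; bidirectional fit versus DMSO.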

Read-out in assay [4]: Transforming Growth Factor (TGFB1), TGFB1 (gene 7040)
Nature of the assay: LTEA_HepaRG_TGFB1: Life Technologies and Expression Analysis (LTEA) Assay for Transforming Growth Factor (TGFB1) Transporter using HepaRG (AID 2283533). To be noted: mRNA level, 48 h; actives raise or lower the signal. Put shortly: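 HepaRG, 48 h post-plating, switched to serum-free induction medium; chemicals 100 uM top, half-log, 8 pts, 0.5% DMSO, dup; 48 h exposure; RNA → Fluidigm TaqMan qRT-PCR; norm ACTB/GAPDH/POLR2A; bidirectional fit vs DMSO.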

Read-out in a further assay: TIMP1, TIMP1 (gene 7076)
Nature of the assay: LTEA_HepaRG_TIMP1: Life Technologies and Expression Analysis (LTEA) Assay for TIMP1 using HepaRG (AID 2283534). To be noted: mRNA level, 48 h; actives raise or lower the signal. Put shortly:
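Readout is TIMP1 mRNA level measured by qRT-PCR and normalized to three housekeeping genes. Human HepaRG cells were treated for 48 h in duplicate at eight concentrations up to 100 uM (0.5% DMSO); gain or loss fitted against DMSO.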

Read-out in assay [5]: Tumor necrosis factor receptor 1 (TNFRSF1A), TNFRSF1A (gene 7132)
Kind of assay: LTEA_HepaRG_TNFRSF1A: Life Technologies and Expression Analysis (LTEA) Assay for Tumor necrosis factor receptor 1 (TNFRSF1A) using HepaRG (AID 2283535). The conditions noted are these: mRNA level, 48 h; actives raise or lower the signal. Put shortly:
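Read-out is TNFRSF1A transcript level by TaqMan qRT-PCR, normalized to three housekeeping genes, scored as gain or loss of signal versus 0.5% DMSO. Human HepaRG cells received test chemicals for 48 h at up to 100 uM (half-log series).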

Read-out in assay [6]: Thyroid Hormone Responsive (THRSP), THRSP (gene 7069)
Kind of assay: LTEA_HepaRG_THRSP: Life Technologies and Expression Analysis (LTEA) Assay for Thyroid Hormone Responsive (THRSP) using HepaRG (AID 2283536). To be noted: mRNA level, 48 h; actives raise or lower the signal. Put shortly:
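Differentiated HepaRG cells treated 48 h in serum-free induction medium with 8 half-log concentrations up to 100 uM (0.5% DMSO), duplicates. THRSP mRNA by TaqMan qRT-PCR normalised to ACTB, GAPDH, POLR2A; bidirectional fit versus DMSO.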

Read-out in assay [7]: Cellular tumor antigen p53 (Homo sapiens) (UniProt P04637)
Nature of the assay: LTEA_HepaRG_TP53: Life Technologies and Expression Analysis (LTEA) Assay for Tumor Protein P53 (TP53) using HepaRG (AID 2283537). To be noted: mRNA level, 48 h; actives raise or lower the signal. Put shortly: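 Gain or loss of TP53 mRNA signal is scored relative to 0.5% DMSO after 48 h chemical treatment of HepaRG liver cells, tested in duplicate at eight half-log concentrations up to 100 uM.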

Read-out in assay [8]: UDP glucuronosyltransferase (UGT1A1), UGT1A1 (gene 54658)
Kind of assay: LTEA_HepaRG_UGT1A1: Life Technologies and Expression Analysis (LTEA) Assay for UDP glucuronosyltransferase (UGT1A1) using HepaRG (AID 2283538). To be noted: mRNA level, 48 h; actives raise or lower the signal. Put shortly: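 Differentiated human HepaRG cells in serum-free induction medium were exposed in duplicate for 48 h to eight half-log concentrations up to 100 uM in 0.5% DMSO. UGT1A1 mRNA was quantified by TaqMan qRT-PCR, normalized to ACTB, GAPDH and POLR2A, and fitted bidirectionally against DMSO.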

Read-out in assay [9]: UDP glucuronosyltransferase (UGT1A6), UGT1A6 (gene 54578)
Kind of assay: LTEA_HepaRG_UGT1A6: Life Technologies and Expression Analysis (LTEA) Assay for UDP glucuronosyltransferase (UGT1A6) using HepaRG (AID 2283539). The conditions noted are these: mRNA level, 48 h; actives raise or lower the signal. Put shortly: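 HepaRG, 48 h post-plating switch to serum-free induction medium; chemical 48 h, 100 uM top, half-log x8, duplicate, 0.5% DMSO. Phenobarbital 1mM induction control. UGT1A6 mRNA by TaqMan qRT-PCR; gain/loss fit vs DMSO.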

Read-out in assay [10]: X-box binding protein 1 (XBP1), XBP1 (gene 7494)
Nature of the assay: LTEA_HepaRG_XBP1: Life Technologies and Expression Analysis (LTEA) Assay for X-box binding protein 1 (XBP1) using HepaRG (AID 2283540). To be noted: mRNA level, 48 h; actives raise or lower the signal. The essentials:
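Transcript levels of XBP1, measured by qRT-PCR and normalised to three housekeeping genes, were fitted bidirectionally relative to 0.5% DMSO controls. Human HepaRG cells received eight-point half-log dilutions from 100 uM for 48 h.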

Assay [11] is described as follows: LTEA_HepaRG_LDH_cytotoxicity: Cytotoxicity Assessment in the Life Technologies and Expression Analysis (LTEA) Assay (AID 2283563; active = hit-call score of the fitted dose curve at least 0.9, where 1 is the maximum). The essentials: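 Cells were thawed and plated for 48 h. Medium was then replaced with serum-free induction medium. Chemicals (8 half-log points, maximum 100 uM, 0.5% DMSO) were added in duplicate for 48 h, after which spent medium was assayed for LDH.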

Assay [12] in a line: TOX21_p53_BLA_p2_viability: Viability Assessment in the Tox21 HCT-116 p53 Agonism Beta-lactamase Assay, Phase 2 (AID 2283591; active = hit-call score of the fitted dose curve at least 0.9, where 1 is the maximum;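 also: compound exposure lasted 16 h at 37 °C; actives lower the ATP signal meaning cytotoxicity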). The essentials: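 HCT116 p53-bla cells, 4000/well, dosed after 5 h plating (217-fold dilution of DMSO stocks) and incubated 16 h at 37C. Viability taken as cellular ATP by CellTiter-Glo luminescence after 30 min RT; signal loss marks cytotoxicity.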

In assay [13] the target is Cellular tumor antigen p53 (Homo sapiens) (UniProt P04637). Kind of assay: TOX21_p53_BLA_p2_ratio: Tox21 HCT-116 p53 Agonism Beta-lactamase Assay, Ratio, Phase 2 (AID 2283592; active = hit-call score of the fitted dose curve at least 0.9, where 1 is the maximum). The essentials: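 HCT116 p53-bla; 4000 cells/well; 5 h pre-incubation; cpd in DMSO, 217-fold dilution; 16 h 37C/5% CO2; CCF4-AM 2 h RT; Ex 405, Em 460/530 ratio; DMSO = baseline; positive fitting direction.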

Assay [14] has the same target. Kind of assay: TOX21_p53_BLA_p3_ratio: Tox21 HCT-116 p53 Agonism Beta-lactamase Assay, Ratio, Phase 3 (AID 2283596; active = hit-call score of the fitted dose curve at least 0.9, where 1 is the maximum). The essentials:
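HCT116 p53-bla cells (4000/well) given compound in DMSO (217-fold dilution) after 5 h, incubated 16 h at 37C. CCF4-AM substrate 2 h at room temperature; 460/530 nm emission ratio, gain fitted against DMSO.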

The nature of assay [15]: TOX21_p53_BLA_p4_viability: Viability Assessment in the Tox21 HCT-116 p53 Agonism Beta-lactamase Assay, Phase 4 (AID 2283597; active = hit-call score of the fitted dose curve at least 0.9, where 1 is the maximum;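 also: hits lower the luminescence signal meaning cytotoxicity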). The essentials:
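Cells plated, 5 h pre-incubation; DMSO compounds pinned (217-fold dilution); 16 h, 37C/5% CO2; CCF4-AM 2 h RT; CellTiter-Glo 30 min RT; luminescence read.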

In assay [16] the target is Cellular tumor antigen p53 (Homo sapiens) (UniProt P04637). Nature of the assay: TOX21_p53_BLA_p5_ratio: Tox21 HCT-116 p53 Agonism Beta-lactamase Assay, Ratio, Phase 5 (AID 2283599; active = hit-call score of the fitted dose curve at least 0.9, where 1 is the maximum). Put shortly: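 HCT-116 p53-bla cells (4000/well) plated 5 h, dosed with compound (217-fold DMSO dilution) for 16 h at 37 C; CCF4-AM substrate 2 h at room temperature. Activity is the 460/530 nm emission ratio (405 nm excitation), fitted in gain-of-signal direction versus DMSO.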

The nature of assay [17]: TOX21_p53_BLA_p5_viability: Viability Assessment in the Tox21 HCT-116 p53 Agonism Beta-lactamase Assay, Phase 5 (AID 2283600; active = hit-call score of the fitted dose curve at least 0.9, where 1 is the maximum). Put shortly: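 4000 cells/well; 5 h pre-incubation; DMSO compounds pin-transferred, 217-fold dilution; 16 h, 37C/5% CO2; CCF4-AM 2 h RT; CellTiter-Glo 30 min RT; luminescence.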
Assay [18] can be described thus: ATG_XTT_Cytotoxicity: Cytotoxicity Assessment in the Attagene TRANS-FACTORIAL HepG2 Assay (AID 2283584; active = hit-call score of the fitted dose curve at least 0.9, where 1 is the maximum). Put shortly: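 Cells: human HepG2, transiently transfected with MRTU reporter constructs. Exposure 24 h. Readout: XTT, cell number. Baseline/neg ctrl DMSO; loss-of-signal scored.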
The nature of assay [19]: TOX21_p53_BLA_p3_viability: Viability Assessment in the Tox21 HCT-116 p53 Agonism Beta-lactamase Assay, Phase 3 (AID 2283593; active = hit-call score of the fitted dose curve at least 0.9, where 1 is the maximum;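 also: cells exposed to compound for 16 h before reading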). Put shortly: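 HCT116 cells, 4000/well, dosed 5 h after plating by pin transfer (217-fold dilution from DMSO stock) and incubated 16 h at 37C, 5% CO2. Viability read as ATP luminescence with CellTiter-Glo after 30 min at room temperature.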

Sequence of Cellular tumor antigen p53 (Homo sapiens) (P04637 whole entry, looked up): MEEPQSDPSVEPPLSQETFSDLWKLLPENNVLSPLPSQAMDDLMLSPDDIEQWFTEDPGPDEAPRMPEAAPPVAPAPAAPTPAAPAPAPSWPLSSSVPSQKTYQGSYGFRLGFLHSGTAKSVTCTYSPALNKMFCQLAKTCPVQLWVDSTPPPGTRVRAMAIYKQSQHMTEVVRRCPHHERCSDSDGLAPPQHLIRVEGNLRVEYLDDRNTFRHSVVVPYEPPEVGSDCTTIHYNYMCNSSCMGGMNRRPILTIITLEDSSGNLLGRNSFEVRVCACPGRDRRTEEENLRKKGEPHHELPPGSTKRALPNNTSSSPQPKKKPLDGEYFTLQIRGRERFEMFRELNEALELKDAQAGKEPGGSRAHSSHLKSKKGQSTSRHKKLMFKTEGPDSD

Usually AC50 stands for the concentration at which the activity in the assay is half-maximal. Take `Cc1cc(SC2=C(O)C[C@@](CCc3ccc(N)cc3)(C(C)C)OC2=O)c(C(C)(C)C)cc1CO`: the outcome in assay [1] was “inactive”; in assay [3], “inactive”; in assay [4] it was “inactive”; with TIMP1, TIMP1 (gene 7076), “inactive”; in assay [5], “inactive”; in assay [6], “inactive”. The outcome in assay [7], in assay [9], in assay [10], in [11], in assay [12] and in assay [13] was inactive. Further, the result in [14], in assay [15], in [16] and in assay [17] was inactive. The AC50 was 9.92 µM (active) in [2] and 1.38 µM (active) in [8].
Regarding `CCCC[C@H]1CN(CC2CCOCC2)C(=O)OC12CCN(C1(C)CCN(C(=O)c3c(C)ncnc3C)CC1)CC2`, the outcome was “inactive” in [1]; “inactive” in assay [2]; “inactive” in assay [3]; “inactive” in assay [4]; “inactive” in the assay with TIMP1, TIMP1 (gene 7076); “inactive” in assay [5]. In addition, the compound was classed as inactive in assay [6], in assay [7], in [8], in assay [9], in assay [10] and in assay [11]. Moreover, the compound was called inactive in assay [18], in [19], in [14], in assay [15], in assay [16] and in assay [17].
In the case of `c1ccc2occc2c1`, the outcome in assay [1] is “inactive”; in assay [2], “inactive”; in assay [3] it was “inactive”; in assay [4], “inactive”; with TIMP1, TIMP1 (gene 7076), “inactive”; in assay [5] it was “inactive”. Further, the outcome in assay [6], in assay [7], in assay [8], in assay [9], in assay [10] and in [11] was inactive. Besides, the compound was classed as inactive in assay [18], in assay [12], in assay [19], in assay [14], in assay [15] and in assay [16]. Besides, in assay [17], the compound was called inactive.
